In PubChem BioAssay (NCI):
This is part of a sample that, as a whole, favours compounds with a hit. Of some 83,000 tested, about 20% had one in any assay.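 Growth was measured after 48 h exposure to one concentration of compound in 96-well plates. Values under 10 count as active.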 Unmarked numbers belong to inactive results. Calls of active or inactive are those of the source.

Legend:
Assay in all cases: NCI-60 one-dose screen, 48 h (100 = growth as untreated, 0 = no growth, -100 = all killed)
Conditions in all cases: 10 µM unless noted
NCI-H226 lung = tested on: NCI-H226 lung
NCI-H322M lung = tested on: NCI-H322M lung
HOP-62 NSCLC = tested on: HOP-62 NSCLC
NCI-H460 lung = tested on: NCI-H460 lung
HOP-92 NSCLC = tested on: HOP-92 NSCLC
NCI-H522 lung = tested on: NCI-H522 lung
A549/ATCC NSCLC = tested on: A549/ATCC NSCLC
786-0 renal = tested on: 786-0 renal
COLO 205 colon = tested on: COLO 205 colon

Structure (SMILES)	growth (NCI-H226 lung)	growth (NCI-H322M lung)	growth (HOP-62 NSCLC)	growth (NCI-H460 lung)	growth (HOP-92 NSCLC)	growth (NCI-H522 lung)	growth (A549/ATCC NSCLC)	growth (786-0 renal)	growth (COLO 205 colon)
CCN(CC)CC(O)c1cc(-c2ccc(Cl)cc2)nc2cc(Cl)ccc12 (centres undefined)	78.5%	79.2%	54.6%	-0.34% (active)	19.3%	-70.4% (active)	14.6%	46.3%	-73% (active)
C1=C(c2ccccc2)c2ccccc2C1	96.3%	78.4%	94%	99.5%	74.8%	–	106%	86.4%	–
c1ccc(C2NCCNC2c2ccccc2)cc1 (centres undefined)	99.5%	100%	98.7%	109%	93.6%	–	98.1%	107%	103%
CCOc1ccc(C(C[N+](=O)[O-])Sc2ccccc2N)cc1 (centres undefined)	78.6%	–	92.1%	58.9%	82.7%	–	62.9%	-63.2% (active)	10.1%
CCOC(=O)C1(C)CCCC1N (centres undefined)	–	101%	109%	109%	-14.2% (active)	102%	110%	103%	131%
NNc1cccc([N+](=O)[O-])c1	103%	89%	–	108%	122%	61.4%	96.7%	86.4%	110%
Clc1ccccc1C(c1ccccc1)(c1ccccc1)n1ccnc1	29.2%	61.8%	34.3%	51.4%	19.7%	–	–	48.3%	24%
S=c1[nH]c2cc(Cl)ccc2s1	91.4%	94.4%	98.1%	118%	68.4%	–	108%	107%	92.9%
COc1cc([C@@H]2c3cc4c(cc3[C@H](OC3OC5COC(c6ccccc6)OC5C(O)C3O)[C@H]3COC(=O)[C@H]23)OCO4)cc(OC)c1OC (some centres undefined)	75.9%	44.2%	29.6%	20.8%	37.7%	17.5%	64.8%	64%	-77.6% (active)
Cc1onc(-c2ccccc2)c1C(=O)N/N=C/c1cc(Cl)cc(Cl)c1O	–	16%	39.3%	22.7%	49.3%	28.7%	21.9%	27.4%	16.9%
CCCCCCCCCCCC[S+](C)CC(=O)[O-] (centres undefined)	44.3%	–	38.7%	54%	30.7%	46.5%	68.4%	23.3%	2.95% (active)
O=C1Nc2ccc(Br)cc2C1=O	93.3%	102%	100%	–	103%	99.8%	–	109%	106%
CCCCCCCCCCCC1=NCCCN1CCCC	–	98.1%	94.6%	101%	74.8%	97.6%	97.6%	99.1%	98%
CC(C)(C)CC(C)(C)c1ccc(OCCOCCSC(=N)N)cc1	–	67.9%	96.1%	23.4%	37%	-3.81% (active)	68.8%	-36% (active)	-80.6% (active)
CCN(CC)CCNC(Cc1ccccc1)c1ccc(OCc2ccccc2)cc1 (centres undefined)	88.2%	–	92.8%	65.1%	6.39% (active)	73.6%	69.6%	57.4%	54.2%
O=[N+]([O-])c1ccc(N2CCN(Cc3ccccc3)CC2)c2c1no[n+]2[O-]	–	69.7%	-31.7% (active)	-70.8% (active)	25.6%	–	-40.2% (active)	-4.19% (active)	-88.2% (active)
COc1cc2c(c(OC)c1OC)-c1ccc(NCc3ccccc3)c(=O)cc1[C@@H](NC(C)=O)CC2	-12.4% (active)	–	26.9%	4.14% (active)	–	-10.3% (active)	14.5%	21.9%	-82.4% (active)
Clc1ccc(Cc2nc3ccccc3s2)cc1	89.2%	89.2%	115%	105%	122%	99.1%	96.4%	109%	117%
CCC1CCCCN1C(=S)N/N=C(\C)c1ccccn1 (centres undefined)	7.86% (active)	–	10.2%	-38.7% (active)	–	-18.6% (active)	2.7% (active)	11.3%	-37.5% (active)
C(=N\Nc1ccc2ccccc2n1)/c1ccccn1	10.9%	–	6.17% (active)	3.31% (active)	42.2%	–	8.26% (active)	22.1%	20%
O=[n+]1c2ccccc2n([O-])c2cc(Cl)ccc21	–	98.5%	77.4%	42.7%	–	–	–	32.1%	76.5%
NC(=S)N/N=C\c1nccc2c(N)cccc12	–	4.54% (active)	-7.04% (active)	3.27% (active)	19.8%	6.31% (active)	12.4%	14.2%	16.2%
Nc1cccc2cccc([N+](=O)[O-])c12	–	114%	97.8%	112%	–	104%	106%	100%	94.1%
Cc1cc(I)nc2ccccc12	104%	102%	105%	106%	93.5%	–	111%	105%	106%
NNc1ccc(Cl)cc1Cl	86.3%	77.3%	64.9%	–	55.2%	–	82.9%	86.5%	91.5%
N#C/C(=N\Nc1ccc(Cl)cc1)C(=O)C1CC1	69.9%	82.1%	41.9%	44.9%	20%	35.5%	40.9%	39.6%	60.4%
Cc1ccc(/C=C2\CNC/C(=C\c3ccc(C)cc3)C2=O)cc1	–	22.9%	4.5% (active)	-47.1% (active)	11%	-54% (active)	-53.7% (active)	-71.5% (active)	-70.5% (active)
O=C(C[P+](c1ccccc1)(c1ccccc1)c1ccccc1)c1ccccc1	99.4%	92.2%	94.7%	97.7%	55.9%	–	90.1%	99.6%	89.6%
CC(=O)C1Cc2ccccc2C1=O (centres undefined)	103%	89.5%	90.5%	111%	105%	122%	106%	103%	121%
